Test results: PubChem BioAssay
Active and inactive are the calls of the source.

What was measured:
Albumin (Bos taurus) = Albumin (Bos taurus) (UniProt P02769); test: compounds binding labelled BSA control protein – biochemical, small-molecule microarray, Alexa647 label, 635/667 nm fluorescence, artefact control for SMM control protein annotation, profiling panel (AID 1118); settings: BSA-A647 binding, fluorescence 635 nm, higher = more signal;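 also: score merges 667 nm emission intensity and signal-to-noise per printed compound spot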
[1] = probe aXIP binding to arrayed compounds – biochemical, NeuroSMM set, 635/667 nm fluorescence, primary screen (AID 1119); settings: small-molecule microarray, higher = more signal, called active from +8 up or from −8 down;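 also: probe is the protein aXip251-270 applied at 1 µg/mL to compound-printed slides; binding of probe to printed compounds measured as 667 nm fluorescence plus signal to noise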
[2] = probe aNOTCH3 binding on compound microarray – biochemical, small-molecule microarray, 635/667 nm fluorescence, primary screen (AID 1120); settings: higher = more signal;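 also: probe is a biotin-tagged antibody raised against NOTCH3 rather than NOTCH3 protein; score merges spot fluorescence near 667 nm with spot signal to noise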
[3] = probe aNOTCH2 binding on compound microarray – biochemical, small-molecule microarray, 635/667 nm fluorescence, primary screen (AID 1121); settings: higher = more signal;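 also: score merges feature fluorescence read at 667 nm with its signal to noise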
[4] = biological target: Carbonic anhydrase 2 (Homo sapiens) (UniProt P00918); test: compounds binding carbonic anhydrase 2 – biochemical, small-molecule microarray, Alexa647-labelled CAII, profiling panel (AID 1122); settings: CAII-A647 binding fluorescence, higher = more signal
[5] = COS7 lysate on small-molecule microarray, probe aHis, 635 nm (AID 1123); settings: COS7 cell lysate, fluorescence, higher = more signal;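 also: z-score combines 667nm fluorescence intensity with signal-to-noise per printed compound spot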
[6] = probe aLAP1 signal on lysate-treated microarray – cell lysate, small-molecule microarray, COS7 lysate, primary screen (AID 1124); settings: probe aLAP1, fluorescence, higher = more signal;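 also: lysate comes from COS7 cells expressing LAP1 and is applied at 0.3 µg/mL; score merges spot fluorescence near 667 nm with signal-to-noise over triplicate slides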
Sam68 (KHDRBS1) = test: compounds binding KHDRBS1 protein – biochemical, small-molecule microarray, 635 nm fluorescence, primary screen (AID 1125); settings: higher = more signal;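 also: score merges 667 nm channel intensity with signal to noise over triplicate slides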
[7] = test system: Chordin-like protein 2 (CHRDL2); test: compounds binding chordin-like 2 – biochemical, small-molecule microarray, 635 nm fluorescence, primary screen (AID 1126); settings: fluorescence 635 nm, higher = more signal;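 also: printed compound slides probed with Chrdl2 protein at 4 µg/mL for 1 h at 4 C; score merges 667 nm emission intensity with signal to noise over three replicate slides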
[8] = biological target: Concanavalin-A (Canavalia ensiformis) (UniProt P02866); test: compounds binding concanavalin A lectin – biochemical, small-molecule microarray, Alexa647 label, 635 nm, artefact control for SMM control protein annotation, primary screen (AID 1127); settings: ConA-A647 binding fluorescence, higher = more signal;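 also: z combines 667 nm emission intensity with signal-to-noise across three replicate slides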
[9] = compounds binding Alexa647 anti-His antibody – biochemical, small-molecule microarray, 635 nm fluorescence, artefact control for SMM control protein annotation, primary screen (AID 1128); settings: higher = more signal;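 also: score merges feature fluorescence with signal-to-noise for each printed compound spot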
[10] = test system: Human papillomavirus type 1a E7 protein (residues 1-88); test: HPV1a E7 small-molecule binders, primary screen, biochemical, small-molecule microarray, residues 1-88, 635 nm (AID 1129); settings: small-molecule microarray binding, fluorescence 635 nm; higher = more signal
[11] = biological target: Focal adhesion kinase 1 (Homo sapiens) (UniProt Q05397); test: PTK2 protein binding on printed compound slides – biochemical, small-molecule microarray, 635/667 nm fluorescence, BSA, DTT, primary screen (AID 1130); settings: 635 nm fluorescence, higher = more signal;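 also: composite of spot emission at 667 nm and signal to noise over triplicate slides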
[12] = test system: Fibrinogen (Alexa647-labelled); test: Alexa647-fibrinogen binding to printed small molecules – biochemical, small-molecule microarray, 635/667 nm fluorescence, artefact control for SMM control-protein annotation, profiling panel (AID 1131); settings: fibrinogen-A647 binding fluorescence, higher = more signal;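 also: z-score merges 667 nm fluorescence with per-spot signal-to-noise over triplicate slides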
[13] = biological target: Follistatin (Homo sapiens) (UniProt P19883); test: FST protein binding to printed compounds – biochemical, small-molecule microarray, 635/667 nm fluorescence, primary screen (AID 1132); settings: 635 nm fluorescence, higher = more signal
[14] = biological target: Fibroblast growth factor 2 (Homo sapiens) (UniProt P09038); test: basic fibroblast growth factor binding to printed compounds – biochemical, small-molecule microarray, 635/667 nm fluorescence, primary screen (AID 1133); settings: FGF2, fluorescence 635/667, higher = more signal
[15] = JC-1 mitochondrial potential readout, lung cancer cells – cell-based, A549, JC-1 fluorescence, basal, 24 h, 100 nL, profiling panel (AID 1138); settings: higher = more signal;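 also: A549 lung adenocarcinoma cells under basal conditions with no added stimulus; test concentration not given here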
Lefty1 = Lefty1 protein binding to printed compounds – biochemical, small-molecule microarray, 635/667 nm fluorescence, primary screen (AID 1139); settings: fluorescence 635/667, higher = more signal
[16] = test system: wheat germ agglutinin (Triticum aestivum), Alexa647-labelled; test: Alexa647-WGA lectin binding to printed small molecules – biochemical, small-molecule microarray, 635/667 nm fluorescence, artefact control for SMM control-protein annotation, profiling panel (AID 1140); settings: WGA-A647 binding, 635 nm fluorescence, higher = more signal;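 also: score merges 667 nm feature emission with signal to noise over triplicate slides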
[17] = biological target: Luciferin 4-monooxygenase (Photinus pyralis) (UniProt P08659); test: inhibition of purified Photinus pyralis luciferase – biochemical, luminescence, purified enzyme, 2006 set, primary screen (AID 1141); settings: purified firefly luciferase, SteadyGlo luminescence, 30 min; higher = more signal, called active from +8 up or from −8 down;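 also: cell-free assay with purified firefly luciferase at 100 ng per well in PBS; test concentration not given here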
Chain of Luciferin 4-monooxygenase (Photinus pyralis) (P08659 whole entry, looked up): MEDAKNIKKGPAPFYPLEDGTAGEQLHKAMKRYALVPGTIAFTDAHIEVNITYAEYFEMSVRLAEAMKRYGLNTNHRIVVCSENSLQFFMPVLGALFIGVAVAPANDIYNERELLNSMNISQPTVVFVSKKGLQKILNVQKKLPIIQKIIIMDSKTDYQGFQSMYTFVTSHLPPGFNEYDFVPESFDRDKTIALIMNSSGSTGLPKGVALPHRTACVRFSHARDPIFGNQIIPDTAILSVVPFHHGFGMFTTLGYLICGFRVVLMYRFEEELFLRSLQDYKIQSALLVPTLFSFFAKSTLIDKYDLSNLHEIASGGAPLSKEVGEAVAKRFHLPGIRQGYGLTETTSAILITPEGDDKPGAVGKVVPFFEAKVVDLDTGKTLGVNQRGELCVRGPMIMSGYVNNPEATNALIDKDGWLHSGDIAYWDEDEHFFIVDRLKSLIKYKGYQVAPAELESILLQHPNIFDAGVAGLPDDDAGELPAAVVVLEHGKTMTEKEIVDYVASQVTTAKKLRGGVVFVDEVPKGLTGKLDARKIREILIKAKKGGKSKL

Chain of Focal adhesion kinase 1 (Homo sapiens) (Q05397 whole entry, looked up): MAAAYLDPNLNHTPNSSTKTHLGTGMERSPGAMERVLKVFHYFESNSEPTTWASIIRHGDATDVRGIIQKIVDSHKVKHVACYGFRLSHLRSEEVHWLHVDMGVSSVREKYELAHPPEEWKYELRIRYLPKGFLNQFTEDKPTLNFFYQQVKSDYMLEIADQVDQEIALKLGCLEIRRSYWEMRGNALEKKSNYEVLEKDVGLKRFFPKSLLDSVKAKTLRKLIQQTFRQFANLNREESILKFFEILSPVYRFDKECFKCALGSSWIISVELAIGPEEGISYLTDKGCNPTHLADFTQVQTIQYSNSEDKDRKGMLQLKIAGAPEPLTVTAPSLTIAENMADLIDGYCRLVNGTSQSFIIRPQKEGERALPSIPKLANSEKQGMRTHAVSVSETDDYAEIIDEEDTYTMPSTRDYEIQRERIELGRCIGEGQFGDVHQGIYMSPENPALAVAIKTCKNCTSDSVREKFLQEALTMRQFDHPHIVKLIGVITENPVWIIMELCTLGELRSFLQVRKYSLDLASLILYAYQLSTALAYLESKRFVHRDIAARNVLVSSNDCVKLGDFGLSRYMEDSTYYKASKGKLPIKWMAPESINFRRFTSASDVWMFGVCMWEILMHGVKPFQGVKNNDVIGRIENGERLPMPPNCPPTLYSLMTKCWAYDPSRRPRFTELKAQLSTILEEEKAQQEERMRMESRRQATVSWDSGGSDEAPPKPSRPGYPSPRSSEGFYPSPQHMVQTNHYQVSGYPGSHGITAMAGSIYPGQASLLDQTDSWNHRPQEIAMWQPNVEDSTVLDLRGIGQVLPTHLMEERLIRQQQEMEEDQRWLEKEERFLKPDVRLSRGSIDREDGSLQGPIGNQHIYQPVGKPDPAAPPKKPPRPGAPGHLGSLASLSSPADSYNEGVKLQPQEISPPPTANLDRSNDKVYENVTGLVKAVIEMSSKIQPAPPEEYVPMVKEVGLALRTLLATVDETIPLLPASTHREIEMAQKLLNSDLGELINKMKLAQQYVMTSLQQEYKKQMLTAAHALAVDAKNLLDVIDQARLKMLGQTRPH
Chain of Fibroblast growth factor 2 (Homo sapiens) (P09038 whole entry, looked up): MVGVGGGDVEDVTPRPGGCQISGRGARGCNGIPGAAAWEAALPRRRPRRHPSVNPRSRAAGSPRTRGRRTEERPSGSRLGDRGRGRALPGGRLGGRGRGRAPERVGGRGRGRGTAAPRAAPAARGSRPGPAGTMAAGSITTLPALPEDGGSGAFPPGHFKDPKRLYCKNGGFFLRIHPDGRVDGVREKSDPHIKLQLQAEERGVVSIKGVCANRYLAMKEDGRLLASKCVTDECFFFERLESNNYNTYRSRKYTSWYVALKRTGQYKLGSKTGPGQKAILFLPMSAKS
Chain of Concanavalin-A (Canavalia ensiformis) (P02866 whole entry, looked up): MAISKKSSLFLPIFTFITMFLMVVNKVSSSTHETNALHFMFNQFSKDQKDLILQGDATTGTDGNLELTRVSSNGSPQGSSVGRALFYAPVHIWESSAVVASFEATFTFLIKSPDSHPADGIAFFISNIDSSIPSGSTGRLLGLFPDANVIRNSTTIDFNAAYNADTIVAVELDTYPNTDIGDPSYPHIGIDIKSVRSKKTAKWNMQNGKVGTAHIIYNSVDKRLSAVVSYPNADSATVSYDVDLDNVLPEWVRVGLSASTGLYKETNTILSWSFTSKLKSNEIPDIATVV
Chain of Albumin (Bos taurus) (P02769 whole entry, looked up): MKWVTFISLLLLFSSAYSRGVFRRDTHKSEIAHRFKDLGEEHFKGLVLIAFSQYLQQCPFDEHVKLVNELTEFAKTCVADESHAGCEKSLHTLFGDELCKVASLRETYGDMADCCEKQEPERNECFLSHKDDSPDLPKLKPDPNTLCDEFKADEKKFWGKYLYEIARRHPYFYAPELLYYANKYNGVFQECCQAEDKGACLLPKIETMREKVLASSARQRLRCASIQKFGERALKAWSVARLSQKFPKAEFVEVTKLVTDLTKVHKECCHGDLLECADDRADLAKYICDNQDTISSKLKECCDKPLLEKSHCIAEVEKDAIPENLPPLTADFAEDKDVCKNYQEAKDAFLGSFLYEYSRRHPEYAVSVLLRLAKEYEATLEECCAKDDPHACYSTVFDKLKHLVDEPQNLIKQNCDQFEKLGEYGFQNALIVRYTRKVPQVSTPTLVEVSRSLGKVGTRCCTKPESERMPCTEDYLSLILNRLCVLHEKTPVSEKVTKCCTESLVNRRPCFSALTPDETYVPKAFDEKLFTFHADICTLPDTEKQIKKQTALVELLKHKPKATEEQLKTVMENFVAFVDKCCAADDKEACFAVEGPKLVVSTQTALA
Chain of Follistatin (Homo sapiens) (P19883 whole entry, looked up): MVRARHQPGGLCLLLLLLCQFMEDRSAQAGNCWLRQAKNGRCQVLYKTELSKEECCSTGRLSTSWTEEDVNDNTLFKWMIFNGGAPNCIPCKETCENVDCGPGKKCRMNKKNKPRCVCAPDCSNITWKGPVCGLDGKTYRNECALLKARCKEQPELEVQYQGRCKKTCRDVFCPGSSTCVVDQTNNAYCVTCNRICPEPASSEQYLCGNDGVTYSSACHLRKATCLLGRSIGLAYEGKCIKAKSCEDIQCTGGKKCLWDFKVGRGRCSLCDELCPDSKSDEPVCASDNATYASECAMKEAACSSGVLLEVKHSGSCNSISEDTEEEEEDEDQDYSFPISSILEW

NC(=O)NCC#Cc1ccc2c(c1)[C@]1(C(=O)N2)[C@H](c2ccc(OCCO)cc2)N2[C@H](c3ccccc3)[C@H](c3ccccc3)OC(=O)[C@H]2[C@@H]1C(=O)NC[C@H](O)c1ccccc1
composite z-score (Albumin (Bos taurus)): 0.335
composite Z-score [1]: 0.691 (inactive)
composite z-score [2]: 0.0237
composite z-score [3]: -0.147
composite z-score [4]: 0.428
composite z-score [5]: 0.485
composite z-score [6]: -0.146
composite z-score (Sam68 (KHDRBS1)): -0.449
composite z-score [7]: 0.0046
composite z-score [8]: 1.03
composite z-score [9]: -0.454
composite z-score [10]: 0.542
composite z-score [11]: 0.115
composite z-score [12]: 0.879
composite z-score [13]: 1.25
composite z-score [14]: -0.0515
z-score [15]: -1.08
composite z-score (Lefty1): 0.395
composite z-score [16]: 0.259
z-score [17]: 0.409 (inactive)

CN(C)CCCNC(=O)[C@@]1(Cc2ccccc2I)c2ccccc2C(=O)N(C2CCCCC2)[C@H]1c1ccc(CO)cc1
composite z-score (Albumin (Bos taurus)): 0.33
composite Z-score [1]: 0.56 (inactive)
composite z-score [2]: 0.417
composite z-score [3]: 0.227
composite z-score [4]: 0.443
composite z-score [5]: 1.57
composite z-score [6]: 0.653
composite z-score (Sam68 (KHDRBS1)): 1.31
composite z-score [7]: -0.0713
composite z-score [8]: 1.16
composite z-score [9]: 0.743
composite z-score [10]: 1.2
composite z-score [11]: 0.732
composite z-score [12]: 1.01
composite z-score [13]: 0.872
composite z-score [14]: 0.156
z-score [15]: -1.42
composite z-score (Lefty1): 0.27
composite z-score [16]: 1.2
z-score [17]: 0.371 (inactive)

C[C@@H]1NC(=O)C([C@@H](C)OCc2ccccc2)NC(=O)[C@@]23C(=O)N[C@@H](Cc4ccccc4)C2[C@H](C)[C@@]2(C)O[C@H]2C3/C=C/C/C=C\CNC1=O (stereo not given in full)
composite z-score (Albumin (Bos taurus)): -1.17
composite Z-score [1]: 2.08 (inactive)
composite z-score [2]: -0.222
composite z-score [3]: -0.125
composite z-score [4]: 0.61
composite z-score [5]: -0.13
composite z-score [6]: 0.0711
composite z-score (Sam68 (KHDRBS1)): -0.503
composite z-score [7]: 0.209
composite z-score [8]: -0.928
composite z-score [9]: -0.839
composite z-score [10]: -1.36
composite z-score [11]: -0.526
composite z-score [12]: -0.397
composite z-score [13]: 0.0746
composite z-score [14]: 0.0742
z-score [15]: -0.0956
composite z-score (Lefty1): 0.0892
composite z-score [16]: -0.117
z-score [17]: 0.0545 (inactive)

COC(=O)[C@@]1(Cc2ccc(F)cc2)[C@H]2c3cc(C(=O)N(C)C)n(CCc4ccc(O)c(O)c4)c3C[C@H]2CN1C(=O)c1ccccc1
composite z-score (Albumin (Bos taurus)): 0.508
composite Z-score [1]: 0.964 (inactive)
composite z-score [2]: 0.0807
composite z-score [3]: 0.256
composite z-score [4]: 0.863
composite z-score [5]: 3.26
composite z-score [6]: 0.541
composite z-score (Sam68 (KHDRBS1)): 0.0409
composite z-score [7]: -0.938
composite z-score [8]: 0.227
composite z-score [9]: -0.0012
composite z-score [10]: 1.18
composite z-score [11]: 0.512
composite z-score [12]: 0.823
composite z-score [13]: -0.123
composite z-score [14]: -0.72
z-score [15]: 0.987
composite z-score (Lefty1): -0.08
composite z-score [16]: 0.528
z-score [17]: 0.569 (inactive)

C=CCC(OC(C)=O)[C@@H]1[C@@H](N(Cc2cc3ccccc3o2)C(=O)Cc2ccc(OC)cc2)c2cc(OCCCO)ccc2N1C(=O)c1ccc2ccccc2n1 (stereo not given in full)
composite z-score (Albumin (Bos taurus)): 0.277
composite Z-score [1]: -0.0847 (inactive)
composite z-score [2]: 0.0642
composite z-score [3]: -0.0303
composite z-score [4]: -0.0176
composite z-score [5]: 0.361
composite z-score [6]: -0.156
composite z-score (Sam68 (KHDRBS1)): -0.11
composite z-score [7]: 0.498
composite z-score [8]: 0.0557
composite z-score [9]: 0.264
composite z-score [10]: -0.314
composite z-score [11]: 0.138
composite z-score [12]: 0.301
composite z-score [13]: 0.654
composite z-score [14]: 0.0376
z-score [15]: -0.194
composite z-score (Lefty1): 0.0249
composite z-score [16]: -0.0063
z-score [17]: -0.219 (inactive)

O=C1C2C=CC(C(O)c3c(F)cccc3Cl)N(Nc3ccc([N+](=O)[O-])cc3)C2C(=O)N1c1ccccc1 (stereo not given)
composite z-score (Albumin (Bos taurus)): 0.589
composite Z-score [1]: -0.0608 (inactive)
composite z-score [2]: 0.465
composite z-score [3]: -0.037
composite z-score [4]: 0.804
composite z-score [5]: 2.83
composite z-score [6]: 1.43
composite z-score (Sam68 (KHDRBS1)): 1.3
composite z-score [7]: 0.268
composite z-score [8]: 1.11
composite z-score [9]: 1.62
composite z-score [10]: 1.22
composite z-score [11]: 0.682
composite z-score [12]: 0.931
composite z-score [13]: 1.36
composite z-score [14]: 0.589
z-score [15]: -0.514
composite z-score (Lefty1): 0.948
composite z-score [16]: 0.844
z-score [17]: 1.67 (inactive)

COc1ccc([Si](C)(C)[C@H]2[C@H](CC(=O)N3CCC[C@H]3CO)O[C@@]3(C(=O)N(Cc4ccc(N5CCCCC5=O)cc4)c4ccccc43)[C@@H]2C)cc1
composite z-score (Albumin (Bos taurus)): 0.664
composite Z-score [1]: -0.765 (inactive)
composite z-score [2]: 0.212
composite z-score [3]: -0.108
composite z-score [4]: 0.292
composite z-score [5]: 1.27
composite z-score [6]: 0.0516
composite z-score (Sam68 (KHDRBS1)): 1.3
composite z-score [7]: 0.824
composite z-score [8]: 1.18
composite z-score [9]: 0.952
composite z-score [10]: 1.17
composite z-score [11]: 0.516
composite z-score [12]: 0.655
composite z-score [13]: 1.27
composite z-score [14]: 1.17
z-score [15]: 1.39
composite z-score (Lefty1): 1.49
composite z-score [16]: 0.513
z-score [17]: 0.627 (inactive)

CC1CC/C=C\[C@H]2OC34C=CCN(Cc5ccccc5)C(=O)[C@H]3N(CCCCCCO)C(=O)[C@@H]4C2C(=O)O1 (stereo not given in full)
composite z-score (Albumin (Bos taurus)): 0.434
composite Z-score [1]: -0.213 (inactive)
composite z-score [2]: -0.383
composite z-score [3]: -0.133
composite z-score [4]: 0.895
composite z-score [5]: 0.42
composite z-score [6]: 0.718
composite z-score (Sam68 (KHDRBS1)): -0.957
composite z-score [7]: -0.993
composite z-score [8]: -1.45
composite z-score [9]: 0.607
composite z-score [10]: -0.415
composite z-score [11]: -0.28
composite z-score [12]: -1.31
composite z-score [13]: -0.909
composite z-score [14]: -0.808
z-score [15]: 0.856
composite z-score (Lefty1): -0.869
composite z-score [16]: -0.51
z-score [17]: -1.51 (inactive)

O=C(N1CCOCC1)[C@@]1(Cc2ccccc2)COC(c2ccc(OCCCO)cc2)=N1
composite z-score (Albumin (Bos taurus)): 1
composite Z-score [1]: -0.0252 (inactive)
composite z-score [2]: 0.14
composite z-score [3]: 0.245
composite z-score [4]: 0.769
composite z-score [5]: 2.7
composite z-score [6]: 0.872
composite z-score (Sam68 (KHDRBS1)): 1.19
composite z-score [7]: -0.354
composite z-score [8]: 0.578
composite z-score [9]: 2.69
composite z-score [10]: 1.23
composite z-score [11]: 0.674
composite z-score [12]: 0.767
composite z-score [13]: -0.119
composite z-score [14]: -0.445
z-score [15]: -1.04
composite z-score (Lefty1): -1.1
composite z-score [16]: 0.603
z-score [17]: -0.276 (inactive)

COc1ccc([Si](C)(C)[C@H]2[C@H](CC(=O)N3Cc4ccccc4C[C@H]3CO)O[C@@]3(C(=O)N(c4ccccc4)c4ccccc43)[C@@H]2C)cc1
composite z-score (Albumin (Bos taurus)): 0.622
composite Z-score [1]: 0.319 (inactive)
composite z-score [2]: 0.204
composite z-score [3]: -0.126
composite z-score [4]: 0.306
composite z-score [5]: 0.994
composite z-score [6]: 0.374
composite z-score (Sam68 (KHDRBS1)): 1.29
composite z-score [7]: 1.22
composite z-score [8]: 1.09
composite z-score [9]: 1.27
composite z-score [10]: 1.19
composite z-score [11]: 0.0758
composite z-score [12]: 0.96
composite z-score [13]: 1.37
composite z-score [14]: 1.64
z-score [15]: 1.78
composite z-score (Lefty1): 1.48
composite z-score [16]: 0.771
z-score [17]: 0.16 (inactive)
